Test results: ChEMBL document CHEMBL1961873, “Compounds: GSK PKIS; Assays: Nanosyn kinase panel” (2012)

Assays:
[1] = target: RAC-alpha serine/threonine-protein kinase (Homo sapiens) (UniProt P31749); details: at 0.1 µM
[2] = target: RAC-alpha serine/threonine-protein kinase (Homo sapiens) (UniProt P31749); details: at 1 µM
[3] = target: RAC-beta serine/threonine-protein kinase (Homo sapiens) (UniProt P31751); details: at 0.1 µM
[4] = target: RAC-beta serine/threonine-protein kinase (Homo sapiens) (UniProt P31751); details: at 1 µM
[5] = target: RAC-gamma serine/threonine-protein kinase (Homo sapiens) (UniProt Q9Y243); details: at 0.1 µM
[6] = target: RAC-gamma serine/threonine-protein kinase (Homo sapiens) (UniProt Q9Y243); details: at 1 µM
[7] = target: G protein-coupled receptor kinase 6 (Homo sapiens) (UniProt P43250); details: at 0.1 µM
[8] = target: G protein-coupled receptor kinase 6 (Homo sapiens) (UniProt P43250); details: at 1 µM
[9] = target: T1, Rhodopsin kinase GRK7 (Homo sapiens) (UniProt Q8WTQ7); details: at 0.1 µM
T1 sequence (whole entry): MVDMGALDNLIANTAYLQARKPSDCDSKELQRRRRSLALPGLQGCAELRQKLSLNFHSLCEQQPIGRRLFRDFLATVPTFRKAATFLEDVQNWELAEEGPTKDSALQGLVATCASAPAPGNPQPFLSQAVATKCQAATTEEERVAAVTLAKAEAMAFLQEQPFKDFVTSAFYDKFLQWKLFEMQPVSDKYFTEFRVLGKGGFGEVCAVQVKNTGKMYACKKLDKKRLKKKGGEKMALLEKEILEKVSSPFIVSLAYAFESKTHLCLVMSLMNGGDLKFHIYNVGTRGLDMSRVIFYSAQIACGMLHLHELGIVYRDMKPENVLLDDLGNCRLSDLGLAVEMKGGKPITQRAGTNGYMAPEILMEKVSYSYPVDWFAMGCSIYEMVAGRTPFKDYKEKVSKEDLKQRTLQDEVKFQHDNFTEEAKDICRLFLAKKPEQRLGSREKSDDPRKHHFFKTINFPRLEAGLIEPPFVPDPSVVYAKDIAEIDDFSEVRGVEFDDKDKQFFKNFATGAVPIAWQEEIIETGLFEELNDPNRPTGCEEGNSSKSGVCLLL

[10] = target: T1, Rhodopsin kinase GRK7 (Homo sapiens); details: at 1 µM

Chain of G protein-coupled receptor kinase 6 (Homo sapiens) (P43250 whole entry, looked up): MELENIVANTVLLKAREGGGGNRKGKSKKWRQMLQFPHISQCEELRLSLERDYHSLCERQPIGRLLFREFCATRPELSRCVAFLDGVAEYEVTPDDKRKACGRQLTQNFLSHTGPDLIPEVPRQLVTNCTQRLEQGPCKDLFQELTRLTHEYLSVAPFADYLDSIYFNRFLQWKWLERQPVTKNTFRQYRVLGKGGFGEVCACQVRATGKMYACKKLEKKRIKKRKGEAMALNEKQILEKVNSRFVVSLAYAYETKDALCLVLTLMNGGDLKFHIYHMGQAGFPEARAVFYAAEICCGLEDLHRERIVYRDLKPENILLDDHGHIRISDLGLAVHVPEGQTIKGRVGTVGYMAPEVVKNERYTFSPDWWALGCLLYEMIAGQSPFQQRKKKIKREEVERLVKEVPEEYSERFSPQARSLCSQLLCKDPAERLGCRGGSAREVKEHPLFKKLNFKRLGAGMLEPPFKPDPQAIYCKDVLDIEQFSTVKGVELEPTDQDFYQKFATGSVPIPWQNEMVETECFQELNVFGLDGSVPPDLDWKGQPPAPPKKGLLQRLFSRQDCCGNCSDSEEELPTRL
Chain of RAC-alpha serine/threonine-protein kinase (Homo sapiens) (P31749 whole entry): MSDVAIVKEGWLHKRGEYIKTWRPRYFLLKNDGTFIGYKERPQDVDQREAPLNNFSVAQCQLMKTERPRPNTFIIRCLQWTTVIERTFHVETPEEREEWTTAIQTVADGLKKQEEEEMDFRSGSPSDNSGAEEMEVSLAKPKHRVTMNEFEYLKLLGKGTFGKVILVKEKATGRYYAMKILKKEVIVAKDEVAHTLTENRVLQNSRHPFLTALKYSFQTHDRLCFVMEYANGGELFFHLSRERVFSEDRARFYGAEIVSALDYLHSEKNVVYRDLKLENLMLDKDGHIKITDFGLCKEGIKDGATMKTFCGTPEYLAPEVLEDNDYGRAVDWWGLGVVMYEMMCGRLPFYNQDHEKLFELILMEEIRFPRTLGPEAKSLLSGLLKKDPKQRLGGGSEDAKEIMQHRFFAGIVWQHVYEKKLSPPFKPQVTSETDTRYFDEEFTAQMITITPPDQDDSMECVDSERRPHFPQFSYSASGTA
Chain of RAC-gamma serine/threonine-protein kinase (Homo sapiens) (Q9Y243 whole entry): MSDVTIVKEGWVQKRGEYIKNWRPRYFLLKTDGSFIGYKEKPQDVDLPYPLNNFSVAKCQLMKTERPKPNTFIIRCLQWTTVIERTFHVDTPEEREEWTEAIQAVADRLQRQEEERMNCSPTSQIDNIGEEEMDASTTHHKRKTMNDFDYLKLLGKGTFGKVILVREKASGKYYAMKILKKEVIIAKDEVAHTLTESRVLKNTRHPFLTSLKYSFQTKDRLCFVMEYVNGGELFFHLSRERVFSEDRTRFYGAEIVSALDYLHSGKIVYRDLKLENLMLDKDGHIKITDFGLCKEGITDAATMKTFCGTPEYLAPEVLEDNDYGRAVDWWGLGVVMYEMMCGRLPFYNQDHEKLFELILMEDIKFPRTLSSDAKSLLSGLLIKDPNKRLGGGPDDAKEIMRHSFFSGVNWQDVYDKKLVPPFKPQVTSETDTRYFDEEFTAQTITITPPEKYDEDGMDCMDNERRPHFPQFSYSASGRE
Chain of RAC-beta serine/threonine-protein kinase (Homo sapiens) (P31751 whole entry): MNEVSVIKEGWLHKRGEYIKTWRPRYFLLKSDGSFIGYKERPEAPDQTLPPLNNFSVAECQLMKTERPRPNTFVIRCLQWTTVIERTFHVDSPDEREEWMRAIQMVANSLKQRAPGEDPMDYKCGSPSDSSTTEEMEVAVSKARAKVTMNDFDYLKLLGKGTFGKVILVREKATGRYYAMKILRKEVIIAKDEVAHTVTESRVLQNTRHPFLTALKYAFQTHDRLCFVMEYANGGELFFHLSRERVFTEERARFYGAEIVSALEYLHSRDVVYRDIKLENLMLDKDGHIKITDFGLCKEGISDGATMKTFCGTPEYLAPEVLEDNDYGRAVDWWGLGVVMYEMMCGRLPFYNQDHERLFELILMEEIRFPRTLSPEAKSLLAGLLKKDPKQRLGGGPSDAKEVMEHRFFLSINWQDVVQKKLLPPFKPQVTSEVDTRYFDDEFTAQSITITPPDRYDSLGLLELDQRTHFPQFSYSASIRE

Structure (SMILES)	inhibition [1] [%]	inhibition [2] [%]	inhibition [3] [%]	inhibition [4] [%]	inhibition [5] [%]	inhibition [6] [%]	inhibition [7] [%]	inhibition [8] [%]	inhibition [9] [%]	inhibition [10] [%]
CCOc1ccc2c(-c3ccnc(Nc4cccc(C(F)(F)F)c4)n3)cnn2n1	0.26	0.31	0.57	1.35	-0.38	4.77	-2.91	-2.59	3.77	0.86
Nc1nc(-c2ccc(F)cc2)c(-c2ccc3ncccc3n2)s1	0.67	1.34	2.24	2.19	5.53	1.9	5.89	5.57	6.78	7.94
COc1ccc(-c2nn3ncccc3c2-c2ccnc(Nc3ccc4c(c3)OCCO4)n2)cc1	-0.35	-0.09	-0.91	-0.18	0.24	2.32	-1.91	-1.49	4.16	2.81
COc1ccc(-c2cc3c(N)ncnc3o2)cc1	-0.96	-1.46	-0.81	-0.64	-1.06	1.62	-0.25	0.98	3.4	-1.5
NS(=O)(=O)c1ccc(N/N=C2\C(=O)Nc3ccc4ncccc4c32)cc1	0.85	0.69	1.6	2.48	1.36	2.03	-2.97	15.8	4.91	19
COc1cccc(-c2c[nH]c3c(N/N=C/c4ccncc4)ncnc23)c1	1.29	0.32	1.22	-0.06	1.48	-0.22	-1.66	-7.11	0.28	-6.92
COc1cc(/C=N/Nc2ncnc3[nH]ncc23)ccc1O	0.87	0.81	1.01	0.76	1.65	0.92	4.89	5.42	2.24	5.07
Cc1ccc(O)cc1Nc1ccnc2cc(-c3ccccn3)ccc12	1.31	1.02	2.69	2.45	1.16	2.32	1.43	-3.7	4	-2.85
COc1cccc(-n2ncc3c(N/N=C/c4ccc(F)cc4)ncnc32)c1	0.98	0.49	2	1.56	1.42	0.92	5.53	7.7	3.44	19.5
Fc1cccc(COc2ccc(Nc3ncnc4sc(-c5ccco5)cc34)cc2Cl)c1	0.99	0.75	0.95	1.84	0.12	50.3	2.57	11.6	11.4	43.4
Fc1ccc(-c2nn3ccccc3c2-c2ccncc2)cc1	0.06	1.28	0.35	1.43	1.01	4.38	0.75	-0.76	0.65	3.13
Cc1ccc2c(-c3ccnc(Nc4ccccc4)n3)c(-c3ccc(F)cc3)nn2n1	0.59	0.99	2.02	1.95	1.53	1.01	0.38	-3.54	1.12	-6.29
CCNC(=O)O[C@H]1CN[C@H](C#Cc2cc3ncnc(Nc4ccc(OCc5cccc(F)c5)c(Cl)c4)c3s2)C1	1.21	0.9	3.39	2.59	1.29	1.95	2.11	4.14	2.34	2.31
CCCN1CCC(c2ccc(Nc3nc(Nc4cc(F)ccc4C(N)=O)c4cc[nH]c4n3)c(OC)c2)CC1	-0.31	0.33	2.13	1.62	1.85	2.68	16.3	58.8	11.6	45
N#Cc1c(NC(=O)c2ccc(F)cc2)sc2c1CCCC2	-0.22	0.69	0.36	0.77	2.13	0.2	2.85	4.08	0.7	4.43
c1ccc(-c2nc3n(c2-c2ccc4c(c2)OCO4)CCC3)nc1	0.15	0.19	0.67	0.83	0.55	0.06	3.19	2.38	1.13	3.19
